Screens from PubChem BioAssay.
p53null 32C kill: qHTS Screen for Compounds that Selectively Target Cancer Cells with p53 Mutations: Cytotoxicity of p53 Null Cells at the Permissive Temperature | H1299-neo p53 null cells, ATP luminescence, 24 h, 32C | 55,000 compounds, 0.62% hits | Potency, µM (highest dose often 46.1 µM), for inactives: at the highest dose activity change, negative = cytotoxicity, hits mostly cytotoxic | AID 903, 2007;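 further: 0% = DMSO only and -100% = full killing by 100 µM tamoxifen; nearly all actives have a fitted effect of over 55% in size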
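ATP-content luminescence in p53-null H1299-neo cells after 24 h compound exposure (up to 46 uM) at 32C permissive temperature; 0% and 100% killing set by DMSO and 100 uM tamoxifen; Hill-equation AC50.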
p53null 39C kill: qHTS Screen for Compounds that Selectively Target Cancer Cells with p53 Mutations: Cytotoxicity of p53 Null Cells at the Nonpermissive Temperature. Potency, µM (doses to about 46.1 µM), inactives show at the top dose activity, negative = cell killing, hits mostly cytotoxic. H1299 p53-null (neo) cells, 39C, ATPlite viability, 24 h. 55,000 compounds, 0.97% hits;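 further: 0% = DMSO only and -100% = full killing by 100 µM tamoxifen; nearly all actives have a fitted effect of over 50% in size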
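Luminescent ATP signal reported cell survival after H1299 lines (neo, p53 null; or p53 A138V) received up to 46 uM compound and 24 hr incubation at 39C.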
OvCa metastasis: Primary qHTS assay for Inhibitors of ovarian cancer metastasis using an organotypic tumor microenvironment (TME) model; Potency, µM (top dose mostly 45.8 µM), without a hit: top-dose activity change, negative = inhibition, usual class: inhibitors; SKOV3ip1-GFP adhesion/invasion on 3D omental model, fluorescence; 46,000 compounds, 0.1% hits;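 further: plate controls were DMSO wells for no effect and tomatine positive control wells for full effect; nearly all actives have a fitted effect of over 65% in size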
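qHTS, 4-pt dose (0.36-46 umol/L); SKOV3ip1-GFP, 1,200 cells/well, no FBS; primary omental fibroblast/mesothelial co-culture 48 h pre-grown; 2 h RT + 16 h 37 C; PBS wash, 4% PFA; GFP count 488/509 nm.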
PMP22 txn prim: Cell-based coincidence reporter assay to measure PMP22 gene transcription in S16 Pmp22-F2sN cells - Primary screen. S16 Pmp22-F2sN Schwann cells, FLuc/NLuc coincidence luminescence, 24 h. Potency, µM (top dose mostly 57.5 µM), for the others: at the top dose activity change, negative = inhibition, most hits filed as inhibitors. 43,000 compounds, 2% hits. AID 1508649, 2021; active means clear falling dose curves in both reporters; inconclusive means both reporters move, but less clearly or upward; inactive means either reporter flat; the % is the NLuc reporter signal
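Transcriptional readout in edited S16(c9) cells: two luciferases reported from the Pmp22 locus, measured in turn after 24 h compound incubation.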
mTORC1 inh: Acumen qHTS Assay for Inhibitors of the mTORC1 Signaling Pathway in MEF (Tsc2-/-, p53-/-) Cells: Sytravon; Potency, µM (series often up to 38.3 µM), without a hit: at the highest dose activity change, negative = inhibition, usual class: inhibitors; AID 493208, 2011; Tsc2-/- p53-/- MEF, phospho-rpS6 immunofluorescence/PI, 24 h; 44,000 compounds, 0.78% hits;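 further: plate controls were DMSO for no effect and rapamycin for full effect; nearly all actives have a fitted effect of over 50% in size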
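Tsc2-/-, p53-/- mouse embryonic fibroblasts (empty-vector line) exposed to compound 24 hrs at 37 C, fixed, immunostained for phospho-rpS6 and counterstained with propidium iodide. Acumen laser scanning gives % positive cells from Alexa 488/PI ratio, thresholded using 7.5 nM rapamycin; PI count gives viability.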
S16 viability: Cell viability qHTS assay in S16 Pmp22-F2sN cells | S16 Pmp22-F2sN Schwann cells (luciferase reporters placed in the Pmp22 gene) viability, CellTiter-Glo, 24 h | 43,000 compounds, 0.48% hits | Potency, µM (series often up to 57.5 µM), for the others: at the top dose activity change, negative = cytotoxicity, actives largely listed as cytotoxic; further: nearly all actives have a fitted effect of over 65% in size
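Seed 500-1,000 S16 Pmp22-F2sN cells per well in phenol-red-free DMEM with 10% heat-inactivated FBS; pin-add 23 nL compound; incubate 24 h at 37C; add CellTiter-Glo, wait 15 min protected from light; read luminescence.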
The depositor's hits bear a star; i = inactive; ? = inconclusive; . = no result given. The list is not random: actives were taken first. Their share in the collection is about 3.1%. Unless noted, the call rests on the fitted dose curve; in most records, active means well fitted curve in the direction sought with a large enough effect; inconclusive means small, poorly fitted or top-dose-only effect, or another doubt; inactive means no such curve, though single readings can be large; an effect the other way counts as inactive or inconclusive. Unless noted, on the % scale 0 is the no-effect control and ±100 the full control effect; potency means the concentration at half of the fitted maximal effect.

SMILES	p53null 32C kill	p53null 39C kill	OvCa metastasis	PMP22 txn prim	mTORC1 inh	S16 viability
CO[C@H]1C[C@@H]2CC[C@@H](C)[C@@](O)(O2)C(=O)C(=O)N2CCCC[C@@H]2C(=O)O[C@H]([C@H](C)C[C@@H]2CC[C@H](OC(=O)C(C)(CO)CO)[C@H](OC)C2)CC(=O)[C@H](C)C=C(C)[C@@H](O)[C@@H](OC)C(=O)[C@H](C)C[C@H](C)C=CC=CC=C1C	.	.	0%	.	.	.
C[C@H](NC(=O)c1sccc1OCc1ccc(Cl)cc1)c1ccccc1	.	.	-6%	.	.	.
Cc1ccc(S(=O)(=O)c2nc(-c3cccs3)oc2SCC(=O)Nc2cc(C)cc(C)c2)cc1	-28%	?	?	?	21µM*	1%
CCN1CCc2c(sc(-n3cccc3)c2C(C)NC(=O)Nc2ccc(Br)cc2)C1 (stereo not given)	-2%	-9%	?	?	-3%	-1%
CCN1CCC(N(Cc2ccc3c(c2)OCO3)C(=O)Nc2ccccc2OC)CC1	-1%	-10%	1%	8%	-17%	1%
Cc1ccc(NC(=O)c2nc(S(=O)(=O)Cc3ccc(F)cc3)ncc2Cl)cc1C	20µM*	?	11µM*	7.3µM*	?	10µM*
CCOC(=O)c1cc2c(=O)n3ccccc3nc2n(CC2CCCO2)c1=NC(=O)c1cc(C)cc(C)c1 (stereo not given)	?	?	1%	1.5µM*	-6%	?
CC1(C)SCCN(S(=O)(=O)c2ccc(OCC#CCO)cc2)[C@@H]1C(=O)NO	.	.	-6%	.	.	.
CN(CC(=O)N(Cc1ccc(C2CCCCC2)cc1)c1ccc(C(=O)O)c(O)c1)S(=O)(=O)c1c(F)c(F)c(F)c(F)c1F	.	.	23%	.	.	.
Cc1ccc(NC(=O)C2CCN(c3nnc(C)c4c(C)n(-c5ccccc5)nc34)CC2)cc1Cl	-4%	30%	-3%	-3%	-8%	11%
Cc1ccc(C)c(Nc2nn3c(=O)c4ccc(C(=O)NCCC5=CCCCC5)cc4nc3s2)c1	-16%	-26%	10%	?	-5%	2%
O=C(CCCCCCC(=O)Nc1cccnc1)NO	.	.	-19%	.	.	.
CNc1nc(-c2ccc3c(N)n[nH]c3c2)cc(N2C[C@@H](C(=O)NC3CCCCC3)CC[C@@H]2C)n1	.	.	-27%	.	.	.
C[C@@H](Oc1cc(-c2cnn(C3CCNCC3)c2)cnc1N)c1c(Cl)ccc(F)c1Cl	.	.	-16%	.	.	.
O=C(Nc1ccc(C(=O)N2CCCCC2)cc1)c1nsc2ccccc12	4µM*	4µM*	3%	-14%	1%	?
COc1ccc(-c2nn(C)c3sc(C(=O)Nc4cccc(F)c4)cc23)cc1OC	5%	3%	-35%	?	?	14µM*
Cc1nn(-c2ccccc2)c2c1N(CCCC(=O)NCc1ccccc1)C(=O)CS2	8%	0%	i	?	-4%	?
c1ccc(-n2ncc3c(NC4CCCC4)ncnc32)cc1	16µM*	?	-5%	-10%	0%	18%
CCS(=O)(=O)c1ncc(Cl)c(C(=O)Nc2ccccc2)n1	61%	20µM*	?	2.2µM*	1.8µM*	6.3µM*
CCS(=O)(=O)c1ncc(Cl)c(C(=O)N2CCN(c3ccc(OC)cc3)CC2)n1	?	?	?	6.6µM*	3.3µM*	7.9µM*
CCc1ccc(NC(=O)c2cc(=O)c3ccc(C)c(C)c3o2)cc1	9%	1%	-19%	16µM*	?	?
CCCS(=O)(=O)c1ncc(Cl)c(C(=O)N(Cc2ccccc2)Cc2ccco2)n1	22µM*	?	2.2µM*	6.4µM*	16µM*	2.2µM*
CCN(c1ccccc1)S(=O)(=O)c1nnc(NC(=O)c2ccco2)s1	?	1µM*	0%	24%	6%	1%
CN(C(=O)c1cccc(Nc2ccc(-c3ccc4c(c3)OCCO4)nn2)c1)C1CCCCC1	11µM*	13µM*	.	.	.	.
COc1ccc(Cl)cc1NC(=O)c1cc2c(=O)n3ccccc3nc2s1	-20%	13µM*	i	-20%	-12%	-14%
SMILES	p53null 32C kill	p53null 39C kill	OvCa metastasis	PMP22 txn prim	mTORC1 inh	S16 viability
Cc1ccc(NC(=O)c2oc3ccc4c(c3c2C)C(=O)CC(C)(C)O4)c(C)c1	-16%	-6%	-15%	-6%	6%	16%
COC(=O)c1cc(C)nc2c1c(=O)nc(SCc1c(C)cc(C)cc1C)n2C1CC1	41%	13µM*	-7%	?	0%	?
Clc1cccc(-n2ncc3c(NC4CCCCCC4)ncnc32)c1	-8%	?	?	?	-7%	?
C#CCn1c(/C=C/c2ccc(Cl)cc2)nc2ccccc21	3.2µM*	4µM*	-4%	3%	1%	?
CCS(=O)(=O)c1ncc(Cl)c(C(=O)Nc2c(C(=O)Nc3cccc(C)c3)oc3ccccc23)n1	?	?	-8%	3.2µM*	?	2.2µM*
CN1CCN(C2(CNC(=O)c3ccc(C(C)(C)C)cc3)CCCCC2)CC1	-2%	-17%	i	?	16µM*	?
O=S(=O)(Nc1cccc(F)c1)c1ccc2[nH]c3c(c2c1)CCCCC3	37%	16µM*	-16%	?	0%	?
Cc1onc(-c2ccccc2)c1C(=O)N[C@@H]1C(=O)N2[C@@H](C(=O)O)C(C)(C)S[C@@H]12	.	.	-17%	.	.	.
NC1(Cc2ccc(Cl)cc2)CCN(c2ncnc3[nH]ccc23)CC1	.	.	8%	.	.	.
CNc1nnc(-c2ccc(N(C)C)cc2)s1	8.9µM*	7.9µM*	.	.	.	.
Cc1cc(S(=O)(=O)Nc2ccc3oc4c(c3c2)CCCC4)ccc1Cl	?	18µM*	-10%	?	-2%	17%
Cc1cccc2nc(-c3ccccn3)c(Nc3ccccc3)n12	27%	?	-14%	?	-11%	-6%
Cc1cccn2c(=O)cc(COc3cccc(NC(=O)c4ccccc4F)c3)nc12	-12%	7.9µM*	?	?	?	0%
